Experimental data as given in PubChem BioAssay (NCI).
This is part of a sample that, as a whole, favours compounds with a hit. Of some 79,000 tested, about 15% had one in any assay. The source made the active and inactive calls. No stated cut-off is given here; in the data, active means growth inhibition above about 70%; inactive means the rest.

Key:
[1] = NCI Yeast Anticancer Drug Screen. Data for the mec2-1 strain (AID 157); details: S. cerevisiae mec2-1 strain, stronger effect = higher value
How it was run: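 Cells of the genetically defined mec2-1 yeast strain are incubated with test compound. Inhibition of growth is calculated against vehicle-treated controls.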

[2] = NCI Yeast Anticancer Drug Screen. Data for the rad14 strain (AID 159);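 further: 0% = growth of vehicle-treated control cultures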; details: S. cerevisiae rad14 strain growth inhibition, stronger effect = higher value
How it was run: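 A mutant yeast strain defective in DNA damage repair is treated with compound; inhibition of its growth is scored against untreated, vehicle-exposed cultures.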

[3] = NCI Yeast Anticancer Drug Screen. Data for the sgs1 mgt1 strain (AID 161);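 further: 0% = growth of cultures given vehicle only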; details: S. cerevisiae sgs1 mgt1 strain, stronger effect = higher value
How it was run: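 Inhibition of yeast growth, normalised to vehicle-treated controls, is reported for a strain bearing genetic alterations in DNA damage repair.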

[4] = NCI Yeast Anticancer Drug Screen. Data for the CLN2oe strain (AID 163);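 further: 0% = growth of vehicle-only control cultures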; details: S. cerevisiae CLN2oe strain, stronger effect = higher value
How it was run: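 Strain altered in cell-cycle control, incubated with compound; growth compared to solvent-treated controls.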

[5] = NCI Yeast Anticancer Drug Screen. Data for the cln2 rad14 strain (AID 165);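 further: 0% = growth equal to vehicle treated cultures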; details: S. cerevisiae cln2 rad14 strain, stronger effect = higher value
How it was run: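 The screen exposed genetically defined yeast (cln2 rad14) to test compounds and scored growth inhibition relative to vehicle-treated controls.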

[6] = NCI Yeast Anticancer Drug Screen. Data for the bub3 strain (AID 167); details: S. cerevisiae bub3 mutant strain, stronger effect = higher value
How it was run: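 Steps: expose the mutant yeast strain to compound; grow alongside vehicle-treated cultures; measure growth; express inhibition against the vehicle cultures.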

[7] = NCI Yeast Anticancer Drug Screen. Data for the wt2 strain (AID 169);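 further: 0% = growth of vehicle-treated yeast cultures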; details: S. cerevisiae wt2 strain growth inhibition, stronger effect = higher value
How it was run: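 Steps: yeast strain treated with compound; growth recorded; inhibition calculated relative to cultures given vehicle alone.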

[8] = NCI Yeast Anticancer Drug Screen. Data for the mlh1 strain (AID 171);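 further: 0% = growth of vehicle-treated control cultures of the same strain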; details: S. cerevisiae mlh1 strain growth inhibition, stronger effect = higher value
How it was run: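 Yeast screen: mutant strain plus compound, growth scored against vehicle control wells.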

[9] = NCI Yeast Anticancer Drug Screen. Data for the sgs1 strain (AID 173);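 further: 0% = growth of vehicle-only control cultures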; details: S. cerevisiae sgs1 mutant, stronger effect = higher value
How it was run: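 Inhibition of yeast growth served as the measure. The mutant strain was treated with each compound, and growth was normalised to cultures receiving vehicle alone.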

[10] = NCI Yeast Anticancer Drug Screen. Data for the mlh1 rad18 strain (AID 175); details: S. cerevisiae mlh1 rad18 strain growth inhibition, stronger effect = higher value
How it was run: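 Compound-treated yeast growth, normalised to vehicle controls. Strain bears defined DNA repair mutations.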

[11] = NCI Yeast Anticancer Drug Screen. Data for the rad18 strain (AID 177); details: S. cerevisiae rad18 mutant growth inhibition, stronger effect = higher value
How it was run: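 Inhibition values reflect reduced yeast growth compared with vehicle-treated controls, using a strain engineered with a DNA damage repair defect.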

[12] = NCI Yeast Anticancer Drug Screen. Data for the rad52 strain (AID 147);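 further: 0% = growth of vehicle-treated control cultures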; details: S. cerevisiae rad52 mutant growth inhibition, stronger effect = higher value
How it was run: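 Genetically altered yeast (DNA damage repair defect) treated with compound; inhibition calculated relative to vehicle.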

[13] = NCI Yeast Anticancer Drug Screen. Data for the wt1 strain (AID 149);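 further: 0% = growth of vehicle-treated wt1 cultures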; details: S. cerevisiae wt1 strain (SPY 50644) growth inhibition, stronger effect = higher value
How it was run: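 Compounds are added to wt1 yeast cultures. Growth is then measured. Inhibition is expressed relative to vehicle-treated controls.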

[14] = NCI Yeast Anticancer Drug Screen. Data for the rad50EPP+ strain (AID 151);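 further: 0% = growth of vehicle-treated control cultures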; details: S. cerevisiae rad50 mutant strain, stronger effect = higher value
How it was run: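 Strain rad50EPP+; compound exposure; % growth inhibition vs vehicle.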

[15] = NCI Yeast Anticancer Drug Screen. Data for the mgt1 strain (AID 153); details: S. cerevisiae mgt1 mutant growth inhibition, stronger effect = higher value
How it was run: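 Read-out: yeast growth inhibition vs vehicle control. Strain mgt1, drawn from a panel altered in DNA damage repair or cell cycle control.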

[16] = NCI Yeast Anticancer Drug Screen. Data for the rad50 strain (AID 155);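 further: 0% = growth of vehicle-only cultures of the same strain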; details: S. cerevisiae rad50 strain growth inhibition, stronger effect = higher value
How it was run: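 Inhibition values express reduced yeast growth in compound-treated cultures relative to vehicle-treated controls.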

[17] = at 5.0 µM (retest, dose inferred, filed as 0.5)
[18] = at 50.0 µM (retest, dose inferred, filed as 5.0)

Measured: growth inhibition

C=C1N(C)c2ccc(Cl)cc2C1(C)C
active: [1]; [17] 77% | [1]; [18] 100% | [1]; at 50.0 µM 90.1% | [1]; at 100.0 µM 96% | [2]; at 100.0 µM 95% | [3]; [18] 88% | [4]; at 100.0 µM 96% | [5]; [18] 86% | [6]; [18] 93% | [6]; at 100.0 µM 97% | [7]; at 100.0 µM 94% | [8]; at 100.0 µM 94% | [9]; at 100.0 µM 92% | [10]; [18] 100% | [10]; at 50.0 µM 88.9% | [11]; at 100.0 µM 94%
inactive: [1]; at 11.0 µM -8% | [1]; at 33.0 µM 19% | [2]; at 1.2 µM -33% | [2]; at 3.7 µM -37% | [2]; at 11.0 µM -23% | [2]; at 33.0 µM 12% | [3]; [17] -6% | [4]; at 1.2 µM -16% | [4]; at 3.7 µM -31% | [4]; at 11.0 µM -22% | [4]; at 33.0 µM 4% | [5]; [17] 64% | [6]; at 1.2 µM 18% | [6]; at 3.7 µM 28% | [6]; [17] -1% | [6]; at 11.0 µM 5% | [6]; at 33.0 µM 28% | [7]; at 1.2 µM -30% | [7]; at 3.7 µM -30% | [7]; at 11.0 µM -28% | [7]; at 33.0 µM -23% | [8]; at 1.2 µM -45% | [8]; at 3.7 µM -43% | [8]; at 11.0 µM -30% | [8]; at 33.0 µM 3% | [9]; at 1.2 µM -24% | [9]; at 3.7 µM -46% | [9]; at 11.0 µM -47% | [9]; at 33.0 µM 1% | [10]; [17] 57% | [11]; at 1.2 µM -2% | [11]; at 3.7 µM -18% | [11]; at 11.0 µM -26% | [11]; at 33.0 µM 15%

CCCCCC(=O)c1ccc(O)cc1O
inactive: [12]; at 1.2 µM -14% | [12]; at 3.7 µM 1% | [12]; at 11.0 µM 10% | [13]; at 1.2 µM -14% | [13]; at 3.7 µM -18% | [13]; at 11.0 µM -6% | [14]; at 1.2 µM 15% | [14]; at 3.7 µM 23% | [14]; at 11.0 µM 33% | [14]; at 33.0 µM 59% | [15]; at 1.2 µM 17% | [15]; at 3.7 µM -2% | [15]; at 11.0 µM 12% | [16]; at 1.2 µM -7% | [16]; at 3.7 µM -4% | [16]; at 11.0 µM 2% | [1]; at 1.2 µM -7% | [1]; at 3.7 µM -6% | [1]; at 11.0 µM 10% | [2]; at 1.2 µM -9% | [2]; at 3.7 µM -5% | [2]; at 11.0 µM -3% | [3]; [17] -5% | [4]; at 1.2 µM -3% | [4]; at 3.7 µM 8% | [4]; at 11.0 µM 1% | [5]; [17] 37% | [6]; at 1.2 µM 8% | [6]; at 3.7 µM 14% | [6]; [17] 33% | [6]; at 11.0 µM 40% | [7]; at 1.2 µM -3% | [7]; at 3.7 µM -4% | [7]; at 11.0 µM -18% | [8]; at 1.2 µM 7% | [8]; at 3.7 µM 10% | [8]; at 11.0 µM 20% | [9]; at 1.2 µM -19% | [9]; at 3.7 µM -2% | [9]; at 11.0 µM -6% | [11]; at 1.2 µM -17% | [11]; at 3.7 µM 3% | [11]; at 11.0 µM 9%
active: [12]; at 33.0 µM 90% | [12]; at 100.0 µM 98% | [13]; at 33.0 µM 91% | [13]; at 100.0 µM 99% | [14]; at 100.0 µM 98% | [15]; at 33.0 µM 93% | [15]; at 100.0 µM 99% | [16]; [17] 92% | [16]; at 33.0 µM 91% | [16]; [18] 98% | [16]; at 50.0 µM 89.2% | [16]; at 100.0 µM 97% | [1]; [17] 91% | [1]; at 33.0 µM 95% | [1]; [18] 99% | [1]; at 50.0 µM 91.8% | [1]; at 100.0 µM 99% | [2]; at 33.0 µM 90% | [2]; at 100.0 µM 98% | [3]; [18] 92% | [4]; at 33.0 µM 86% | [4]; at 100.0 µM 99% | [5]; [18] 90% | [6]; at 33.0 µM 93% | [6]; [18] 92% | [6]; at 100.0 µM 99% | [7]; at 33.0 µM 87% | [7]; at 100.0 µM 99% | [8]; at 33.0 µM 90% | [8]; at 100.0 µM 95% | [9]; at 33.0 µM 90% | [9]; at 100.0 µM 98% | [11]; at 33.0 µM 92% | [11]; at 100.0 µM 98%
